Bioassay records: PubChem, several laboratories
ANO1 block = blocks the mouse calcium-activated chloride channel TMEM16A; normalized B-score (activity score, 25-100; higher = stronger inhibition) at 10 µM; HEK293 TMEM16A/YFP iodide influx fluorescence, ionomycin; AID 588511; 310,000 tested, 1.2% active; Q8BHY3;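 active = ratio plate-corrected score three or more library SD toward inhibition, starting fluorescence score within five deviations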;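 note: score derived from kinetic fluorescence span divided by baseline fluorescence per well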
MEKK3 PB1 HTS = MEKK3-MEK5 PB1 interaction, increase or decrease. binding response (% of control), % at 10 µM. Q99759. bead-based flow cytometry, Alexa488-MEK5 binding to MEKK3; actives lie on both sides; 0 = blocked by unlabeled MEK5, 100 = vehicle. 290,000 tested, 1.4% active. AID 1529;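 active = binding response more than 3 SD above or below the average of its plate-row segment, actives on both sides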;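 note: Alexa488 bead fluorescence after subtracting the streptavidin-only scavenger bead signal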
Target sequence (Q99759 whole entry, looked up): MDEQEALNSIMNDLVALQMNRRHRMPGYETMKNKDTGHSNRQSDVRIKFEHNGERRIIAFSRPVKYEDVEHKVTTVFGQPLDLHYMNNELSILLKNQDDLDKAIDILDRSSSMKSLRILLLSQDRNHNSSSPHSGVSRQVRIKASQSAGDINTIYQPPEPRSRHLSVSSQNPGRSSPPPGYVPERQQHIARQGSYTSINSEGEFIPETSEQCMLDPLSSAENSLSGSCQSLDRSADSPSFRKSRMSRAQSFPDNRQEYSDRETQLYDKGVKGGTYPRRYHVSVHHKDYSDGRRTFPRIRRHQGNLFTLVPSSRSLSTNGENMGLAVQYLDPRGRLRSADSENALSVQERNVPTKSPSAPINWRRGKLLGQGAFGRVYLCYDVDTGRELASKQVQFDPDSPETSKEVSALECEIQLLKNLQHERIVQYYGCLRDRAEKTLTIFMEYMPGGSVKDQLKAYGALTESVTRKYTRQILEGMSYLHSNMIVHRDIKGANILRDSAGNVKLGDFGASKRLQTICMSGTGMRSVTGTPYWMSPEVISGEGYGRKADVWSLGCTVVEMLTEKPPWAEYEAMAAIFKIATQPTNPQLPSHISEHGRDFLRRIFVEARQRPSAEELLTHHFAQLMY
ANO1 activ = mouse TMEM16A channel activation, primary screen | B-score at 10 µM | HEK293 TMEM16A/YFP-H148Q/I152L, iodide quench fluorescence; active compounds read low | Q8BHY3 | 340,000 tested, 0.3% active;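 active = fluorescence-ratio B-score plate-corrected deviation score at least 3 library SD below zero, with starting fluorescence score within 5 deviations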;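 note: channel opened by trigger with iodide after compound preincubation; score built on the fluorescence ratio of max minus min over baseline; more negative score means more quench and so TMEM16A activation or potentiation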
MEKK2 mut-MEK5 = signal of MEK5 binding to mutant human MEKK2 PB1 domain. bead flow cytometry, Alexa488-MEK5 binding to MEKK2 mutant. percent response, % at 10 µM. 290,000 tested, 0.35% active. AID 1530; in the data active = percent response above about 24%, passing the limit was not always enough
MEKK2 WT-MEK5 = raises or lowers MEK5 binding to wildtype human MEKK2 PB1 domain. Q9Y2U5. bead flow cytometry, Alexa488-MEK5 binding to MEKK2 WT; actives lie on both sides. binding response (% of control), % at 10 µM. 290,000 tested, 1.1% active; in the data active = binding response below about 67% or above about 130%
NTR1 agonist = NTR1 (human) agonism; AID 493036; P30989; NTR1-U2OS beta-arrestin-GFP spot imaging, agonist mode; activation, % at 20 µM; 330,000 tested, 0.17% active;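 active = activation at or above 40% of the spot to cytoplasm intensity ratio, with at least 20 cells analyzed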;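 note: 0% = DMSO without peptide and 100% = 100 nM NTR1 peptide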
MEKK2wt confirm = raises or lowers MEK5 binding to wildtype human MEKK2, retest | shares compounds with MEKK3 PB1 HTS | bead flow cytometry, Alexa488-MEK5 binding to MEKK2 WT; actives lie on both sides | binding response (% of control), % at 10 µM | 5,900 tested, 2.4% active | AID 1892; in the data active = binding response below about 16% or above about 210%; inactive = in between
MEKK2mut confirm = signal of MEK5 binding to mutant human MEKK2, retest; shares compounds with MEKK3 PB1 HTS; bead flow cytometry, Alexa488-MEK5 binding to MEKK2 mutant; percent response, % at 10 µM; 5,900 tested, 2% active; AID 1893; in the data active = percent response mostly above about 71%, no sharp cut-off; inactive = mostly below about 38%;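 note: higher means compound restores mutant binding toward wildtype level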
MEKK3-MEK5 inh = MEKK3-MEK5 PB1 inhibition, single concentration confirmation; 5,900 tested, 1.8% active; shares compounds with MEKK3 PB1 HTS; bead flow cytometry, Alexa488-MEK5 binding to MEKK3; active compounds read low; binding response (% of control), % at 10 µM;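 active = binding response below 72% of control, or above a set upper limit, though filed actives all read lower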;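 note: 100% = DMSO only wells and 0% = binding blocked by excess unlabeled MEK5; lower values mean stronger disruption of MEK5 binding to MEKK3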
Starred values were filed as active, the others as inactive; i = inactive; x = not tested or not shown; [ ] = remark or other dose. Sampled rows, rich in hits. Any-hit rate of the full collection: about 3.4%.

SMILES	ANO1 block	MEKK3 PB1 HTS	ANO1 activ	MEKK2 mut-MEK5	MEKK2 WT-MEK5	NTR1 agonist	MEKK2wt confirm	MEKK2mut confirm	MEKK3-MEK5 inh
COc1ccc(C[C@H]2CN3C(=NC[C@@H]3Cc3ccc(O)cc3)N2C[C@H](C)NC(=O)CCC2CCCCC2)cc1	i	115	i	17	141*	22	131	12	89
COc1ccc(-c2c(-c3ccc(OCC(=O)NN)cc3O)n[nH]c2C(F)(F)F)cc1	i	130*	i	0	107	4	100	-11	97
CCNC(=S)NNC(=O)C1CCCCC1	i	2.0*[inhibitor]	i	-16	2.0*[inhibitor]	0	103	-9	99
COc1ccc(/C=C2\N=C(C)OC2=O)cc1OC	i	105	i	6	101	1	x	x	x
Cc1ccc(/C=C2/NC(=O)N(Cc3ccccc3)C2=O)s1	i	100	i	-2	96	3	x	x	x
Cc1cccc2sc(N(CCCN(C)C)C(=O)COc3ccc(Cl)cc3)nc12	i	105	i	53*	191*	8	168	28	106
Cc1cc(C)cc(NC(=S)Nc2cccc3cnccc23)c1	x	107	i	7	140*	12	107	3	103
Cc1cc(C)c([N+](=O)[O-])cc1-c1ccc(/C=N/c2c(-c3ccco3)nc3ccccn23)o1	i	89	i	-2	-3.0*[inhibitor]	2	79	-5	82
Oc1ccccc1/C=N/NC(=S)NCCc1ccccc1	i	102	i	4	94	x	x	x	x
OCCCCNCc1ccc(OCc2ccccc2)cc1	i	99	i	10	103	4	x	x	x
COc1cc(/C=N/n2cnnc2)ccc1OC(=O)c1cccnc1	i	100	i	3	99	0	x	x	x
Clc1ccc(-c2csc3ncnc(N4CCc5ccccc5C4)c23)cc1	i	131*	i	0	102	15	106	-1	97
CCOC(=O)C1=C(COC(=O)CC(C)c2ccccc2)NC(=O)NC1C (stereo unspecified)	x	x	i	x	x	1	x	x	x
COc1ccc(O)c(/C=N/NS(=O)(=O)c2ccc(C)cc2)c1	i	105	i	2	106	1	x	x	x
Cc1ccc(N=Nc2cc(C)ccc2O)c(C)c1	i	5.0*[inhibitor]	i	-42	8.0*[inhibitor]	2	105	-5	101
COc1cc(/C=N/O)ccc1OCc1ccc(Cl)cc1	i	96	x	-4	92	3	x	x	x
COc1ccc(-c2nnn(CC(=O)NC3CCCc4ccccc43)n2)cc1OC (stereo unspecified)	i	122*	i	5	115	2	102	1	100
Cc1ccc(N/C(CSC(N)=O)=N\S(=O)(=O)c2ccc(C)cc2)cc1	i	128*	i	6	121	0	98	-5	100
CCOc1ccc(S(=O)(=O)Nc2ccccc2C(=O)N(C)C2CCN(C)CC2)cc1	x	x	x	x	x	-1	x	x	x
CCOP(=O)(OCC)C(NC(=O)C(F)(F)F)c1ccccc1 (stereo unspecified)	i	137*	i	1	109	1	100	-14	101
Cc1nc(NC(=O)c2ccccc2)sc1-c1csc(NCCc2ccccc2)n1	i	49*[inhibitor]	i	-14	69	9	121	13	108
Cc1sc(N)nc1-c1ccc2c(c1)OCCO2	i	103	i	12	105	-1	x	x	x
COc1ccc(CCC(=O)Nc2ccc(-c3noc(-c4ccc(OC)c(OC)c4)n3)cc2)cc1	i	124*	i	6	123	-2	111	3	106
O=C1NCCCC1C(=O)N/N=C/c1cccc(O)c1 (stereo unspecified)	i	93	i	-2	96	0	x	x	x
CCOC(=O)COn1c(=O)c(-c2cccs2)[n+]([O-])c2ccccc21	i	15*[inhibitor]	i	-8	26*[inhibitor]	-1	102	4	102
Cc1ccccc1CN(C)CC(=O)Nc1c(C)cccc1C(C)C	i	72*[inhibitor]	i	-24	71	5	107	4	104
CCN(CC)S(=O)(=O)c1cc(C)c(C)cc1Br	i	61*[inhibitor]	i	-4	71*[inhibitor]	-1	103	3	103
COc1cc2c(cc1NCc1ccc3c(c1)OCO3)oc1ccccc12	i	97	i	2	102	-3	x	x	x
Cc1sc2ncnc(NC3CCN(Cc4ccccc4)CC3)c2c1C	i	91	i	-5	89	6	x	x	x
Cc1cc(C)cc(OCCCCCNCCO)c1	i	103	i	8	105	1	x	x	x
